pPAFAH FP inh: inhibitors of human plasma PAF acetylhydrolase (pPAFAH). AID 463082. inhibition, % at 3.39 µM. recombinant pPAFAH, FP-rhodamine probe fluorescence polarization. 330,000 compounds, 1.5% hits;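 active = inhibition above the mean inhibition across the screen plus 3 SD, cut at about 25% in these data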;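 also: inhibitors block binding of the rhodamine activity-based probe so polarization drops; 0% = enzyme with DMSO and 100% = wells lacking pPAFAH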
DAGLB inh: blocks human DAGLB lipase activity; 340,000 compounds, 0.059% hits; AID 504411; HEK293T DAGLB membrane lysate, EnzChek fluorogenic substrate; inhibition, % at 5.17 µM; in the data active = inhibition above about 34%;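 also: 0% = enzyme with vehicle and 100% = wells lacking enzyme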
ATG4B inhibitor: inhibitors of human ATG4B cysteine protease; 340,000 compounds, 0.51% hits; ATG4B cleavage of LC3-PLA2, NBD-HPC fluorescence, 1 h; inhibition, % at 8.33 µM; Q9Y4P1; in the data active = inhibition above about 40%
Target sequence (Q9Y4P1 whole entry, looked up): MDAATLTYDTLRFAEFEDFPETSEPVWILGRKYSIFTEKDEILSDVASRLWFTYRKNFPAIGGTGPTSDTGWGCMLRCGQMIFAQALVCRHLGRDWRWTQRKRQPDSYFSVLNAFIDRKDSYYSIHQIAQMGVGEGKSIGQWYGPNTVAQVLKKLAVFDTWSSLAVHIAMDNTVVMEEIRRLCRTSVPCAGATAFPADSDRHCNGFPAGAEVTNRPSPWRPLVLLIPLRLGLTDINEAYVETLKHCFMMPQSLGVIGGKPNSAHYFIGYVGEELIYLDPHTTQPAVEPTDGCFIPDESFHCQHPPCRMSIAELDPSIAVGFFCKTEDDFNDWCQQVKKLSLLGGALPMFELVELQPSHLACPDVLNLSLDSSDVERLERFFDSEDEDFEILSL
PAFAH1B3 FP inh: PAFAH1B3 (human) inhibition; 340,000 compounds, 0.28% hits; recombinant PAFAH1B3, FP-rhodamine probe, fluorescence polarization; inhibition, % at 3.39 µM; Q15102;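 active = inhibition above the screen-wide average of all tested compounds plus 3 SD, cut at about 25% in these data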;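 also: 0% = enzyme with DMSO only and 100% = wells lacking PAFAH1B3 protein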
PAFAH2 inh: PAFAH2 (human) inhibition. recombinant PAFAH2, FP-rhodamine activity probe, fluorescence polarization. inhibition, % at 3.39 µM. 340,000 compounds, 0.99% hits. Q99487;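 active = inhibition above the mean over all tested compounds plus 3 SD, cut at about 30% in these data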;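 also: inhibitors block probe labeling of enzyme so polarization drops; 0% = enzyme with DMSO and 100% = wells lacking PAFAH2 protein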
PAFAH1B2 inh: PAFAH1B2 (human) inhibition; 340,000 compounds, 1.2% hits; inhibition, % at 3.39 µM; P68402; recombinant PAFAH1B2, FP-rhodamine activity probe, fluorescence polarization;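 active = inhibition above the mean of all tested compounds plus 3 SD, cut at about 24% in these data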;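 also: 0% = enzyme with DMSO and 100% = wells lacking PAFAH1B2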
Numbers without * were called inactive; x = no result given. Sampled rows, rich in hits. Any-hit rate of the full collection: about 3%.

SMILES	pPAFAH FP inh	DAGLB inh	ATG4B inhibitor	PAFAH1B3 FP inh	PAFAH2 inh	PAFAH1B2 inh
CCC1CCC(C(=O)NNC(=O)c2cc(-c3ccco3)[nH]n2)CC1 (stereo not drawn)	31*	2	-1	2	7	2
CCC(C)Nc1nc(-c2ccc3c(c2)NC(=O)CO3)cs1 (stereo not drawn)	25*	14	-5	1	3	0
COc1ccc(C(=O)O)cc1NC(=S)NC(=O)/C=C/c1ccc(C(C)C)cc1	-1	4	3	12	-1	0
Cc1ccc(SCC(=O)O/N=C(\N)c2cccnc2)cc1	-5	-12	-2	4	0	75*
Nc1ccc2oc(-c3ccccc3Cl)cc(=O)c2c1O	28*	8	4	6	4	8
CC(=O)N1CCN(C(=O)c2ccc(Cl)c(S(=O)(=O)N3CCc4ccccc43)c2)CC1	5	-2	-12	-6	-3	1
COC(=O)c1sc(-c2ccc(C(C)(C)C)cc2)cc1NC(=O)COCC(=O)O	28*	x	17	x	x	x
CCOC(=O)c1ccc(NC(=O)C2(c3ccc(Cl)cc3)CCCC2)cc1	-2	-2	-9	-1	-9	29*
COC(=O)Nc1ccc(S(=O)(=O)N2CCC(C)CC2)cc1	-6	-4	-8	-5	9	25*
CCn1c(SCC(=O)N/N=C/C=C\c2ccco2)nc2ccccc21	25*	4	5	-6	5	-3
COc1cc(/C=C/C(=O)OCC(=O)NC(=O)NC(C)(C)C)cc(OC)c1OC	2	1	-9	2	4	5
CCOC(=O)Cc1csc(NC(=O)c2sc3nc4ccc(CC)cc4cc3c2N)n1	34*	2	10	-1	-6	0
O=Cc1ccc(C(=O)OCC(=O)NCCC2=CCCCC2)cc1	7	2	3	1	23	-2
CN(C(=O)COC(=O)c1cc(NS(=O)(=O)c2cc([N+](=O)[O-])ccc2Cl)ccc1O)C1CCCCC1	10	5	10	9	17	26*
COc1ccc([C@@H]2[C@@H]3C(=O)N(C(C)(C)C)C(=O)[C@@H]3[C@]3(Cc4ccccc4)C(=O)N(c4ccc(C)cc4)C(=O)N23)cc1	4	-4	-17	15	-3	-4
CC(C)Cc1ccc(C(C)NC(=O)Cc2ccc(S(=O)(=O)N3CCOCC3)s2)cc1 (stereo not drawn)	30*	0	-10	1	0	4
CCN(CC(=O)NC(C)(C)C)C(=O)c1cccc(S(=O)(=O)N2CC3(C)CC2CC(C)(C)C3)c1 (stereo not drawn)	x	0	x	x	x	x
O=[N+]([O-])c1cccc(/C=N/Nc2nc(NCc3ccccc3)nc(N3CCOCC3)n2)c1O	25*	5	1	11	0	6
Cc1[nH]c2ccc(C(=O)OC(C)C(=O)NCc3ccccc3)cc2c1C (stereo not drawn)	9	3	12	6	0	6
O=C(NCCCO)Nc1ccc2nc(-c3ccco3)c(-c3ccco3)nc2c1	62*	x	x	x	x	x
CCC1Sc2ccc(S(=O)(=O)CCC(=O)Nc3c(Cl)cc(OC)cc3OC)cc2NC1=O (stereo not drawn)	5	3	-11	7	8	-2
CCOc1ccc(C(=O)Nc2cccc(C(=O)O)c2)cc1Cl	-33	2	17	3	3	6
CC1O[C@@H](O[C@H](C)CC[C@@H](C)O)C(O)C[C@H]1O (stereo partly drawn)	2	1	4	7	5	-1
CCOC(=O)[C@@H]1[C@H]2COc3ccccc3[C@H]2N2C(=O)N(c3cccc(F)c3)C(=O)[C@]12C	1	-5	-13	6	-2	0
CCOC(=O)C(C(=O)OCC)c1c([N+](=O)[O-])c(=O)n2c3c(cccc13)CCC2	-1	-1	-3	6	-4	3
c1ccc(OCc2nn3c(Cn4cnc5ccccc54)nnc3s2)cc1	5	0	-2	3	4	27*
COc1ccc(Br)cc1CNc1ccc2[nH]c(=O)[nH]c2c1	11	3	-7	11	2	4
COc1ccc(C(=O)OCn2nnc3ccccc3c2=O)cc1[N+](=O)[O-]	-1	-2	6	5	15	4
